According to PubChem BioAssay AID1508600 (Functional Genomics Laboratory (NCATS/FGL), 2020):
Out of some 53,000 sequences screened, about 3,700 (7%) were called active.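 Rule for the calls: active = gene knockdowns whose robust z-score for IL-1 alpha signal is at least 2 or at most -2, so actives lie on both sides; inactive = the rest.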 The entries come from a sample that favours actives as a whole.

experiment: Components of the Cytosolic LPS Sensing Pathway: Gene Identification via Genome-wide siRNA Screen; details: RAW264.7 macrophages, IL-1a HTRF, actives lie on both sides, screened at 100 nM (by protocol), cells primed 5 h with Pam3CSK4 first;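 note: robust z of the log signal after scaling to non-targeting control siRNA wells of the plate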
Summary of the method: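 Three distinct siRNAs per gene were tested singly at 100 nM in RAW264.7 macrophages. Following Pam3CSK4 priming and 24 hour LipidA transfection, IL-1a secretion was read by HTRF.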

| Sequence | z-score |
| --- | --- |
| CGGCACUGACUUAUUGUUCTT against Olfr574 | 0.886 (inactive) |
| GGUUUUAUCCCUGUUUCCUTT against Naaa | -0.115 (inactive) |
| GGUGCGUCCUGAAAUCAUCTT against Txndc12 | -2.52 (active) |
| GGCAACAACAUACCUAAUATT against Rmdn1 | -0.756 (inactive) |
| GCCAUCUUCGGUCAACUCUTT against Olfr969 | -2.87 (active) |
| GGUGGAUAUAAUAAUUGACTT against Tgfbr3 | 1.06 (inactive) |
| GCUCUUGACUCACUCAGCATT against Il1bos | -2.01 (active) |
| GCUUCAUCCUAGCGGUUUGTT against Dad1 | -0.899 (inactive) |
| GCAUGUACCCUCUUUGUAGTT against Gjb6 | -0.954 (inactive) |
| GGCUUGAUGGGCUUUUUGCTT against Ndufb8 | 0.285 (inactive) |
| GGUGUUUUCUGUGUAACCATT against Tlx1 | -0.843 (inactive) |
| GCCUUCCAGUCAGUGAAAUTT against Foxn1 | -0.174 (inactive) |
| GCCUGUUUGGUAUUCUUCCTT against Olfr832 | -1.19 (inactive) |
| GGGAAAAUUCCAGAAUCGCTT against Musk | 0.315 (inactive) |
| CCAAAAAGUUCAGUGUAAUTT against Rad9b | -1.09 (inactive) |
| GGGAGAGUGUUUGUUCAUUTT against Dusp1 | -0.082 (inactive) |
| CCACUGCACUGUAAAUCAATT against Glrx5 | -1.41 (inactive) |
| GGCCAAUAAAGACUGGUUUTT against Rps15 | 1.69 (inactive) |
| GGAAAGAAACUUAAAGUGGTT against Tfdp1 | 2.64 (active) |
| GCUAUAGCGCGGAAAUGGATT against Dclk3 | -0.531 (inactive) |
| GGACUUCAGUUACAACCGGTT against Nr1h3 | -0.174 (inactive) |
| GGAAGGAGAAGAAAACAUATT against Gtf3c6 | -2.13 (active) |
| GCGUCUCAUAGAGUUGGUGTT against Mblac2 | 0.0617 (inactive) |

| Sequence | z-score |
| --- | --- |
| GGGCUCAUUGCUAAAACACTT against Sgcg | -0.221 (inactive) |
| CCUAUAAUGGAGAUGAUACTT against Spty2d1 | -0.46 (inactive) |
| CCAAGUUUAACAUCCAGGGTT against Pfkm | -0.126 (inactive) |
| GGAGAUGCUCAUUUUGAUUTT against Mmp8 | 1.76 (inactive) |
| GCCCUGAUGCAAGCUUGUGTT against Gprin3 | 0.193 (inactive) |
| GGAGGUAUACAGUAAGGAGTT against Fbxo32 | 0.542 (inactive) |
| CCAUGAGAACCUGAUGAAUTT against Pag1 | -2.38 (active) |
| GGAAAGUUGGACCUUCUGATT against Adamts6 | 2.35 (active) |
| GGAGAGUCAAGUCUUUUCUTT against Dnal4 | 0.0546 (inactive) |
| GAUCAACCUGAGCUCCAGUTT against Olfr25 | 2 (active) |
| CCUUGGACUGAUAUUAGCUTT against Dtx3 | 0.0235 (inactive) |
| CCCGGAGAGUCAUUUGUGUTT against Cpsf4 | 0.435 (inactive) |
| GUAGUUGUUCUGAGAAAUCTT against Krtap19-2 | -0.49 (inactive) |
| GGCGAACAUGCACUUUCACTT against Gramd3 | -1.28 (inactive) |
| GGCCAAAGUCGAAUCAUAUTT against Prmt2 | -0.252 (inactive) |
| GGGACACUACCCUGAUGAUTT against Vmn1r205 | -2.05 (active) |
| GGGUAAUCAGAUUGAAAGATT against Dnah5 | 0.0753 (inactive) |
| GGCCAGUGGGAAGUGAAGATT against Sec13 | 0.124 (inactive) |
| GGAUGUUAAAAUUGCCCUGTT against Olfr911-ps1 | 0.896 (inactive) |
| GGAAAUGUUUACCUGCCAUTT against Zfp512 | 2.32 (active) |
| GGGACAACGCACUCCAACATT against 1810024B03Rik | 0.904 (inactive) |
| GCUUUCGGUGGAUUCCUUATT against Rars2 | -0.714 (inactive) |
| GGAGGAAAGUAUGAAGAAATT against Cyp2j9 | -0.337 (inactive) |

| Sequence | z-score |
| --- | --- |
| CCAGGUGAAUUAAUAGUCUTT against Stk4 | 0.93 (inactive) |
| GCCACACAGUGUGAUCCAATT against Nrip2 | -1.33 (inactive) |
| GGUGCAGUUGAACUUCUACTT against Dnajc1 | 2.26 (active) |
| GACAUACCAGCCGUAUAACTT against Erh | -2.39 (active) |
| GGCUUUUCAGCAGGUUUAATT against Ube2g1 | 5.04 (active) |
| GCAAAUUCUCGGUGUCAAATT against Ezh2 | -1.04 (inactive) |
| GGCCGUUAUGUUUUACAAGTT against Dnajc19 | 0.00748 (inactive) |
| GCUCUUAGAGAUUUGUUUGTT against Usp14 | 0.389 (inactive) |
| CCGGGAUGGAGAAUAAGCUTT against Fgfbp3 | -0.264 (inactive) |
| GCACUAAAGGGCUUUUCAUTT against Serping1 | 0.912 (inactive) |
| CCCUCUUUACCAGUAUUACTT against Pla2g5 | 0.287 (inactive) |
| GCUAGAGCUCACCAAAUAATT against Fam83a | 0.759 (inactive) |
| GUUUCUUCCAAACUCCAUCTT against Olfr487 | 0.622 (inactive) |
| GGAUGUCAUCAAUGCUAUGTT against Olfr1022 | -0.643 (inactive) |
| GCUCUCAUACACGGUGGAATT against Ros1 | -0.272 (inactive) |
| GCCUAUGACUACCUCGAGUTT against Rhob | -2.01 (active) |
| GCCAUGAUUUUCAUGUACGTT against Olfr711 | 0.241 (inactive) |
| GGGAGAUCUCCAACACCAATT against Dipk1b | -1.02 (inactive) |
| GGCUGAAUAAAAUAAGUGUTT against Adra1a | -1.1 (inactive) |
| GGCAAGCCAGAGAAACUGATT against Rbm42 | 6.18 (active) |
| GAUUCUUACUUUGGUCUACTT against Olfr9 | 0.62 (inactive) |
| GGCACGAUACUUAUUUGAATT against Nudt13 | -1.43 (inactive) |
| GGAACCAGUAUCCUGACAUTT against Prop1 | -0.592 (inactive) |
